# Tau fluor counter = counter-screen for tau fibril formation inhibitors; tau K18 P301L Alexa594 fluorescence, heparin fibrillization; Potency, µM (top dose mostly 57.7 µM); 0.93% of 280,000 active; AID 1463; also: nearly all actives have a fitted effect of over 55% in size
#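 Human tau K18 P301L (15 uM unlabeled, 0.24 uM Alexa 594-labeled) in 100 mM sodium acetate pH 7 with 20 uM heparin, 6 hr at 37 C. ThT 30 uM added, 1 hr ambient; Alexa 594 FP and total fluorescence read at 555/632 nm.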
# G9a inh = G9a (human) methyltransferase inhibition; G9a H3K9 monomethylation, AlphaScreen, 2 h; Q96KQ7; 8.8% of 350,000 active; Potency, µM (top dose mostly 102 µM), hits mostly inhibitors; also: nearly all actives have a fitted effect of over 75% in size
# Target sequence (Q96KQ7 913-1193 limits assumed): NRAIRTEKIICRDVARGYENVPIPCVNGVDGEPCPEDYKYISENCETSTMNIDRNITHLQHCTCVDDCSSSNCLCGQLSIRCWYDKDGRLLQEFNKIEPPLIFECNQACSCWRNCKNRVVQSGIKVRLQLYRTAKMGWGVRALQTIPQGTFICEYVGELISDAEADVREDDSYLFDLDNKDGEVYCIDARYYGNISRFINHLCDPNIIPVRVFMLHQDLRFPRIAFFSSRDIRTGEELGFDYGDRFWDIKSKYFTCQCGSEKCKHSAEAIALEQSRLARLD
#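 Quantitative HTS format: methyltransferase activity on a biotin-tagged H3K9 peptide is measured by AlphaScreen, using a rabbit anti-monomethyl-H3K9 antibody with streptavidin donor and anti-IgG acceptor beads. Final levels are 20 nM enzyme, 500 nM peptide, 20 uM SAM; 2 h RT.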
# Tau fibril FP = blocks human tau fibril formation measured by polarization. K18 P301L tau heparin fibrillization, Alexa594 FP, 6 h. Potency, µM (doses to about 57.7 µM), usual class: inhibitors. 0.39% of 280,000 active. AID 1468; also: nearly all actives have a fitted effect of over 55% in size
# Target sequence (P10636 561-689 P618L limits assumed): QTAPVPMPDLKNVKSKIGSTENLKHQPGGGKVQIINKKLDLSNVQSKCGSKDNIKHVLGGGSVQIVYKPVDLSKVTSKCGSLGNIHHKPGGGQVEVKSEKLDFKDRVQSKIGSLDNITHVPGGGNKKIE
#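 Human tau K18 […] P301L fragment, 15 uM unlabeled plus 0.24 uM Alexa 594-labeled tau (final), with compound and 20 uM heparin in 100 mM sodium acetate pH 7; 6 hr at 37 C, then Alexa 594 FP read.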
# Tau ThT inhib = blocks human tau fibril formation measured by thioflavin T; P10636; recombinant tau K18 P301L, heparin-induced fibrillization, ThT fluorescence; Potency, µM (series often up to 57.4 µM), usual class: inhibitors; 2.1% of 270,000 active; AID 1460; also: nearly all actives have a fitted effect of over 55% in size
#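 Using a mix of unlabeled (15 uM) and Alexa 594-labeled (0.24 uM) tau K18 P301L, heparin-triggered fibrillization over 6 hr at 37 C was scored by ThT fluorescence.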
# FBPA coupling cs = coupling enzyme interference in Giardia aldolase counter-screen; 0.67% of 290,000 active; coupling enzyme system counterscreen, AmpLite Red fluorescence; activity change, negative = inhibition, % at 58.2 µM, hits read low; in the data active = activity change below about -30%
#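 Compounds tested against the coupling enzymes alone at 57.5 uM final; readout was AmpLite Red fluorescence (525/598 nm) after 20 min at RT.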
# Sfp inh = inhibitors of Bacillus subtilis Sfp phosphopantetheinyl transferase | Q9F4F7 | Biochemical Sfp PPTase activity, qHTS | Potency, µM, most hits filed as inhibitors | 3.5% of 310,000 active;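 also: the enzyme is Sfp with the accession as filed and its product quenches rhodamine fluorescence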
#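 Step 1, compound plus 15 nM Sfp-PPTase, 15 min, room temperature. Step 2, add rhodamine-CoA (5 uM) and BHQ-2-YbbR (12.5 uM). Step 3, read 525/598 nm fluorescence at 0 and 30 min.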
# Numbers stand for hits; . = inactive; ? = inconclusive; / = no result shown; ! = repeats disagree; [ ] = another dose, or the depositor's remark. Rows were chosen to be rich in hits. Some 11% of all compounds tested hit in one or more screens of this group. Unless noted, calls follow the shape of the dose curve; as a rule, active = well fitted curve in the direction sought with a large enough effect; inconclusive = small, poorly fitted or top-dose-only effect, or another doubt; inactive = no such curve, though single readings can be large; an effect the other way counts as inactive or inconclusive.
SMILES,Tau fluor counter,G9a inh,Tau fibril FP,Tau ThT inhib,FBPA coupling cs,Sfp inh
CN(CC(=O)Nc1cccc(F)c1)C(=O)CCc1nc2ccccc2c(=O)[nH]1,/,44.7µM,/,/,/,/
COc1ccc2oc(=O)c(C(=O)NCc3ccccc3)cc2c1,/,.,/,/,.,.
Cc1cc(/C=N/NC(=O)c2cccc(N(C)C)c2)c(C)n1-c1cc(C(=O)O)cc(C(=O)O)c1,.,11.2µM,.,?,.,.
CCn1c(NN)nc2sc3c(c2c1=O)CCC3,?,45µM,.,?,.,56µM
CCOc1ccc(Cl)cc1/C=N/NC(=O)c1ccccc1,.,.,.,.,.,.
Cc1ccccc1C(=O)NNC(=O)CCc1ccccc1,.,.[12.7 µM],.,.,.,.
COc1ccc(OC)c(NC(=O)c2c(C)oc3ncnc(N4CCOCC4)c23)c1,.,.,.,.,/,/
N[C@@H](Cc1c[nH]c2ccc(O)cc12)C(=O)O,?,8.44µM!,?,28.2µM,/,.
Cc1ccccc1Cn1c2ccccc2c2cnn(CC(=O)NCCc3ccccc3)c(=O)c21,.,.,.,?,/,/
Cc1ccccc1C1N(c2nccs2)C(=O)C2CCCN21 (centres undefined),.,?,?,?,.,50µM
NC(=O)[C@@H]1[C@@H]2C(=O)N(c3ccc(F)cc3)C(=O)[C@@H]2[C@H]2C=Cc3ccccc3N21,.,8.9µM,?,14µM,.,56µM
CCCc1nnc(NC(=O)C2CCN(C(=O)c3ccco3)CC2)s1,/,.,/,/,.,.
CC(C)CC(NC(=O)C(NC(=O)C1CCC(=O)N1C(=O)OCc1ccccc1)C(C)C)C(=O)N1CCCC1C(N)=O (centres undefined),/,.,/,/,.,.
CCC(=O)N1CCc2cc(S(=O)(=O)NC(Cc3ccccc3)C(=O)O)ccc21 (centres undefined),.,.,.,.,.,.
CCOC(=O)c1sc(=S)n(-c2ccccc2Cl)c1SC,.,.,.,.,.,.
Cc1ccc(Nc2ccc(S(=O)(=O)N3CCOCC3)cc2[N+](=O)[O-])c(C)c1,.,35µM,?,?,.,.
N#Cc1nc(COc2ccc(Cl)cc2)oc1N1CCN(Cc2ccccc2)CC1,.,16µM,.,.,.,.
COc1ccccc1CNCC(=O)Nc1ccc(C#N)cc1,/,5.62µM,/,/,.,.
O=S(=O)(Nc1ncccn1)c1ccc(NC(=S)Nc2cccc(Cl)c2)cc1,.,.,.,.,.,56µM
O=Cc1cn(CC(=O)N2CCCCCC2)c2ccccc12,/,.,/,/,.,.
O=S(=O)(NCCN1CCOCC1)c1cccs1,.,40µM,.,.,.,.
Cc1ccc2oc(-c3ccco3)nc2c1,.,.,.,.,.,.
CCOc1ccc2[nH]c3nc(SCC(=O)NC4CC4)nnc3c2c1,/,.,/,/,.,.
COc1cc2c(cc1OC)CN(CC(=O)Nc1ccc(C#N)cc1)CC2,.,.[12.7 µM],.,.,.,.
O=C(c1csnn1)N1CCC2(CC1)CN(c1ccccn1)C2,/,.[12.7 µM],/,/,.,.
SMILES,Tau fluor counter,G9a inh,Tau fibril FP,Tau ThT inhib,FBPA coupling cs,Sfp inh
Cn1c(=O)c2sccc2n2c(CCCC(=O)Nc3ccc(F)cc3F)nnc12,.,.,.,.,.,.
CCc1nc2sc3c(c2c(=O)n1N)CCC3,.,.,.,.,.,.
O=C(O)c1[nH]c2ccc(Cl)cc2c1CC(=O)N1CCN(c2ccccc2)CC1,.,50µM,.,.,.,.
CCn1c(C)nc2cc(C(=O)NNC(=S)Nc3ccc(OC)cc3)ccc21,.,40µM,.,?,.,.
CCOC(=O)c1[nH]c(CN2CCN(c3ccc(OC)cc3)CC2)c(C(=O)OCC)c1C,/,22.4µM,/,/,.,.
COc1ccc(NC(=O)CN2CCN(CC(=O)Nc3ccccc3Cl)CC2)cc1Cl,.,/,.,.,.,.
CC1CCCN(C(=S)Nc2ccc(Nc3ccccc3)cc2)C1 (centres undefined),13µM[quencher],40µM,?,?,.,?
O=C(CN1CCC(Cc2ccccc2)CC1)NC(=O)NCc1ccco1,.,.,.,.,.,.
COc1cc(N2CCCC2)c(OC)cc1/C=C(/C#N)c1ccc(Br)cc1,?,2.8µM,.,?,.,.
CCOC(=O)c1ccc(N2C(=O)CC(Sc3nnc(C)s3)C2=O)cc1 (centres undefined),.,10µM,.,?,.,45µM
Cc1c(C)c2ccc(OCC(=O)N3CCOCC3)c(C)c2oc1=O,.,.,.,.,.,.
CCCCN(C(=O)c1ccc(Cl)c(S(=O)(=O)N2CCOCC2)c1)c1c(N)n(CCC)c(=O)[nH]c1=O,.,.[12.7 µM],.,.,.,.
CCC(Sc1nc(C)cc(=O)[nH]1)C(=O)Nc1nc2c(s1)CCCC2 (centres undefined),.,45µM,.,.,.,.
COc1ccc(-n2c(-c3cccc(F)c3)nc3c(cnn3-c3ccc(C)cc3)c2=O)cc1,.,.,.,.,/,/
COc1ccc(CNc2oc(COc3ccc(Cl)cc3)nc2C#N)cc1,?,?,.,.,.,.
CCOC(=O)N1CCN(c2cc(=O)n(-c3ccccc3C)c(=O)[nH]2)CC1,.,.,.,.,.,.
N#Cc1cccc(NC(=O)Cn2c3[n+](c4ccc(C(F)(F)F)cc42)CCCCC3)c1,.,8.91µM,.,.,.,.
Nc1ccc(Oc2ccc3nc(-c4ccccc4)c(-c4ccccc4)nc3c2)cc1,14µM[quencher],/,.,.,.,.
Cn1nc([N+](=O)[O-])c(C(C#N)c2nc3ccccc3n2C)c(Cl)c1=O (centres undefined),?,?,.,16µM,.,.
O=C(NCCOC(=O)c1c(F)cccc1Cl)c1c(F)cccc1Cl,/,.,/,/,.,.
COc1ccc(-c2nnc(SCC(=O)Nc3cccc(F)c3)s2)cc1,.,.,.,?,/,/
COc1ccc(C(=O)NNC(=S)NC(=O)c2cccs2)cc1,/,39.8µM,/,/,.,.
COC(=O)c1sccc1-c1ccc(/C=N/OC(=O)c2ccccc2)o1,.,.,.,?,.,50.1µM
CN(/N=C\c1ccc(O)c(O)c1)c1nc(-c2ccccc2)cc(-c2ccccc2)n1,.,40µM,.,.,.,?
O=C1N=c2ccccc2=C1c1sc(Nc2ccc(O)cc2)nc1O,14µM[quencher],79µM,.,2.2µM,.,56µM
COC(=O)c1ccc(N2CCN(C(=O)C3CC3)CC2)c([N+](=O)[O-])c1,/,.[12.7 µM],/,/,.,.
O=[N+]([O-])c1ccc(C(c2sc3nc(-c4ccco4)nn3c2O)N2CCN(c3cccc(Cl)c3)CC2)cc1 (centres undefined),?,13µM,.,?,/,/
O=C(Cc1c(F)cccc1Cl)Nc1cc(S(=O)(=O)N2CCOCC2)ccc1N1CCOCC1,/,50µM,/,/,/,/
Cc1ccccc1-n1c(SC(C)C(=O)N2CCN(C)CC2)nc2ccccc2c1=O (centres undefined),.,/,.,.,.,.
